According to PubChem BioAssay (NCATS):
Inconclusive results are not listed. Active and inactive are the calls of the source. Unless noted, calls follow the shape of the dose curve; as a rule, active = well fitted curve in the direction sought with a large enough effect; inconclusive = small, poorly fitted or top-dose-only effect, or another doubt; inactive = no such curve, though single readings can be large; an effect the other way counts as inactive or inconclusive.

What was measured:
[1] = AP1 Signaling Pathway (AID 357; active = well fitted curve in either direction with a large enough effect, not every such curve was filed as active;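 also: ME-180 reporter cells stimulated with EGF at its EC50 level; % is scaled to controls: 0 for no effect and ±100 for the full control effect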); settings: ME-180 AP-1-bla reporter, EGF-induced, beta-lactamase ratio, 5 h; at 7.69 µM (top of the series) unless noted
Summary of the method: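 Cells are seeded overnight, exposed to compound titrations and an EC50 level of EGF for 5 hours at 37 °C, then loaded with CCF4 dye for 2.5 hours. Beta-lactamase activity under the AP-1 element is read as a blue/green ratio.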

[2] = NFAT Signaling Pathway (AID 444; active = well fitted curve in either direction with a large enough effect, not every such curve was filed as active;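 also: carbachol stimulus at about its EC50 of 1 µM final; % is scaled to controls: 0 for no effect and ±100 for the full control effect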); settings: Jurkat NFAT-bla M1, carbachol, beta-lactamase ratio, 5 h; at 7.69 µM (top of the series) unless noted
Summary of the method: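 Jurkat cells with NFAT-driven β-lactamase reporter and co-expressed M1 receptor, stimulated with carbachol (final 1 uM, ~EC50), compound titration, 5 h at 37 °C. CCF4 loaded 1 h at RT; 460/530 nm ratio gave %activity and AC50.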

[3] = Stat Signaling Pathway (AID 446; active = well fitted curve in either direction with a large enough effect, not every such curve was filed as active;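 also: ME-180 cervical cancer cells given 40 pM IL-6 alongside compound; SIE-controlled beta-lactamase reporter measured as 460/530 nm FRET emission ratio; % is scaled to controls: 0 for no effect and ±100 for the full control effect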); settings: ME-180 SIE beta-lactamase reporter, IL-6 stimulated, 5 h; at 7.69 µM (top of the series) unless noted
Summary of the method: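 ME-180 SIE-bla cells; overnight plating; cpd + IL-6 40 pM, 5 h, 37 C; LiveBLAzer 2.5 h RT; 460/530 nm emission ratio. Normalized to 300 pM IL-6 and 125 nM JAK inhibitor controls.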

[4] = biological target: Glucocorticoid receptor (Homo sapiens) (UniProt P04150); test: GR-GFP Redistribution (AID 450;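 active = compounds whose dose series gives a full or clear partial fitted curve of increased nuclear translocation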; also: potency is read from the fitted curve at half-maximal effect); settings: U2OS GR-GFP nuclear translocation, laser cytometry, 2 h
[5] = biological target: Glucocorticoid receptor (Homo sapiens) (UniProt P04150); test: GR-EFC Redistribution (AID 451; calls by dose curve; also: potency is read from the fitted curve at half-maximal effect); settings: CHO-K1 GR-EFC translocation, beta-gal luminescence, 2 h
Summary of the method: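 CHO-K1 cells expressing nuclear EA and GR-ED fragments of b-gal; compounds titrated up to 46 uM final, 2 h at 37 C. GR nuclear translocation read as complemented b-gal luminescence after 1 h RT detection.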

[6] = biological target: Mitogen-activated protein kinase 10 (Mus musculus) (UniProt Q61831); test: JNK3 AlphaScreen Assay (AID 530; active = well fitted curve in either direction with a large enough effect, not every such curve was filed as active;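 also: kinase came from lysate of stimulated human HepG2 cells; signal reports phosphorylation of biotinylated GST-cJun 1-79 at Ser73 with 10 µM ATP; % is scaled to controls: 0 for no effect and ±100 for the full control effect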)
Summary of the method: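 qHTS format: compounds tested as titrations against IL-1beta/TNF-alpha-activated HepG2 lysate JNK3 with biotin-GST-cJun substrate and 10 uM ATP at room temperature. Loss of anti-phospho-cJun AlphaScreen signal indicates inhibition.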

[7] = biological target: ATP-dependent 6-phosphofructokinase (Trypanosoma brucei brucei) (UniProt O15648); test: qHTS Assay to Find Inhibitors of T. brucei phosphofructokinase: hit validation (AID 492961)
Summary of the method: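 Compounds titrated; %activity normalized to 0x and 1x enzyme controls, curve-fitted. Readout: ADP-Glo luminescence after 45 min room-temperature reaction of 1.25 nM PFK, 0.1 mM ATP, 0.5 mM F6P, pH 8.0.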

[8] = biological target: Ubiquitin carboxyl-terminal hydrolase 1 (Homo sapiens) (UniProt O94782); test: Inhibitors of USP1/UAF1: Pilot qHTS (AID 504865);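 also: rhodamine fluorescence freed from ubiquitin-rhodamine substrate followed over time; top concentration of the series differs between compounds; % is scaled to controls: 0 for no effect and ±100 for the full control effect; nearly all actives have a fitted effect of over 35% in size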
Summary of the method: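 1nM USP1/UAF1 + cpd, 15 min RT; start w/ Ub-Rho 150nM final; kinetic FL 480/540 nm, 6 reads q60 s. Buffer 50mM HEPES pH 7.8, 0.5mM EDTA, 1mM TCEP, 0.01% Tween-20, 0.1 mg/ml BSA.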

[9] = biological target: Luciferin 4-monooxygenase (Photinus pyralis) (UniProt P08659); test: Biochemical firefly luciferase enzyme assay for NPC (AID 624030);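 also: purified P. pyralis luciferase at 10 nM with luciferin and ATP substrate; 0% = DMSO and -100% = full luciferase inhibition by PTC124 control; nearly all actives have a fitted effect of over 70% in size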
Summary of the method: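 Purified P. pyralis luciferase at 10 nM in 50 mM Tris Acetate (final), luminescence read within 5 minutes of enzyme addition to compounds. Activity normalised to PTC124 versus DMSO; concentration-response curves classed by r2, magnitude and activity.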

[10] = S16 Schwann cell PMP22 intronic element firefly luciferase assay (AID 624032); also: potency is read from the fitted curve at half-maximal effect; nearly all actives have a fitted effect of over 30% in size
Summary of the method: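 Rat S16 Schwann cells stably carrying firefly luciferase driven by a PMP22 intronic element, in 10% FBS, treated 24 h at 37 C. ONE-Glo luminescence normalized to PTC124 control and DMSO (0%); curves classed by r2, magnitude and activity.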

[11] = qHTS to identify inhibitors of the type 1 interferon - major histocompatibility complex class I in skeletal muscle: primary screen against the NCATS Mechanism Interrogation Plate v5.0 (MIPE) Libary (AID 1347411); also: potency is read from the fitted curve at half-maximal effect; nearly all actives have a fitted effect of over 65% in size
Summary of the method: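 Cells were genome-edited human myoblasts carrying a HiBit tag on endogenous HLA-B. They were treated with IFN-beta (4.0 ng/ml) and titrated compounds (top 46 uM) for 24 hrs before lytic HiBiT detection.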

[12] = Primary qHTS for inhibitors of nuclear receptor binding SET domain protein 2 (NSD2) in an isogenic RCH-ACV NSD2 p.E1099K mutant (9B) (AID 1645876); also: potency is read from the fitted curve at half-maximal effect; nearly all actives have a fitted effect of over 70% in size
[13] = biological target: Glutathione peroxidase 1 (Homo sapiens) (UniProt P07203); test: Primary qHTS Assay for Inhibitors of Recombinant Selenoprotein Glutathione Peroxidase 1 (GPX1) (AID 1845191); also: % is scaled to controls: 0 for no effect and ±100 for the full control effect; nearly all actives have a fitted effect of over 65% in size
Summary of the method: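 GR-coupled assay: compounds preincubated 30 min at room temperature with GPX1, then reaction started with CHP; final 10 nM GPX1, 1 mM GSH, 0.5 mM CHP, 0.5 mM NADPH, 100 nM GR, 0.01% BSA, pH 7.5 Tris buffer. NADPH fluorescence (340/450 nm) read at 0 and 15 min.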

[14] = biological target: Phospholipid hydroperoxide glutathione peroxidase GPX4 (Homo sapiens) (UniProt P36969); test: Primary qHTS Assay for Inhibitors of Recombinant Selenoprotein Glutathione Peroxidase 4 (GPX4) (AID 1845192); settings: outcome: dose series up to 50 µM unless noted; also: % is scaled to controls: 0 for no effect and ±100 for the full control effect; nearly all actives have a fitted effect of over 65% in size
Summary of the method: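 GR-coupled assay: recombinant GPX4 preincubated 30 min with compound at room temperature; final 200 nM GPX4, 1 mM GSH, 0.5 mM cumene hydroperoxide, 0.5 mM NADPH, 100 nM GR, 0.01% BSA, pH 7.5 Tris. NADPH fluorescence (340/450 nm) read at 0 and 15 min.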

[15] = qHTS drug screen for cell cycle checkpoint inhibitors in PARPi-resistant BRCA-mutant ovarian cancer cell lines. (AID 1963452; calls by dose curve); settings: PEO1/OlaR viability, CellTiter-Glo luminescence, 96 h, stronger effect = lower value
Summary of the method: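 PEO1, PEO4 and PEO1/OlaR ovarian cancer cells, 600 per well, exposed 96 h at 37C to a dilution series. Viability read by CellTiter-Glo luminescence, normalized to DMSO and empty wells; activity summarized as Z-AUC.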

[16] = qHTS profiling for inhibitors of Plasmodium falciparum proliferation (AID 504749); also: potency is read from the fitted curve at half-maximal effect; nearly all actives have a fitted effect of over 60% in size; settings: P. falciparum in erythrocytes, SYBR Green DNA, 72 h
Summary of the method: (§1)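 Readout was DNA-dye fluorescence from lysed cultures, ex 485/em 535 nm. Parasitized red cells had grown 72 h with compound; data scaled between 0.29 uM artemisinin and DMSO wells and corrected using vehicle-only plates.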

3D7 = test: as above; settings: P. falciparum in erythrocytes, SYBR Green DNA, 72 h; series mostly up to 28.7 µM
Summary of the method: as §1

7G8 = test: as above; settings: P. falciparum in erythrocytes, SYBR Green DNA, 72 h; series mostly up to 28.7 µM
Summary of the method: as §1

AA1029 = test: as above; settings: P. falciparum in erythrocytes, SYBR Green DNA, 72 h; series mostly up to 28.7 µM
Summary of the method: as §1

AS120 = test: as above; settings: P. falciparum in erythrocytes, SYBR Green DNA, 72 h; series mostly up to 28.7 µM
Summary of the method: as §1

ATS189 = test: as above; settings: P. falciparum in erythrocytes, SYBR Green DNA, 72 h; series mostly up to 28.7 µM
Summary of the method: as §1

ATS95 = test: as above; settings: P. falciparum in erythrocytes, SYBR Green DNA, 72 h; series mostly up to 28.7 µM
Summary of the method: as §1

C2A = test: as above; settings: P. falciparum in erythrocytes, SYBR Green DNA, 72 h; series mostly up to 28.7 µM
Summary of the method: as §1

CP185 = test: as above; settings: P. falciparum in erythrocytes, SYBR Green DNA, 72 h; series mostly up to 28.7 µM
Summary of the method: as §1

CP191 = test: as above; settings: P. falciparum in erythrocytes, SYBR Green DNA, 72 h; series mostly up to 28.7 µM
Summary of the method: as §1

CP192 = test: as above; settings: P. falciparum in erythrocytes, SYBR Green DNA, 72 h; series mostly up to 28.7 µM
Summary of the method: as §1

CP194 = test: as above; settings: P. falciparum in erythrocytes, SYBR Green DNA, 72 h; series mostly up to 28.7 µM
Summary of the method: as §1

CP201 = test: as above; settings: P. falciparum in erythrocytes, SYBR Green DNA, 72 h; series mostly up to 28.7 µM
Summary of the method: as §1

CP203 = test: as above; settings: P. falciparum in erythrocytes, SYBR Green DNA, 72 h; series mostly up to 28.7 µM
Summary of the method: as §1

CP211 = test: as above; settings: P. falciparum in erythrocytes, SYBR Green DNA, 72 h; series mostly up to 28.7 µM
Summary of the method: as §1

CP215 = test: as above; settings: P. falciparum in erythrocytes, SYBR Green DNA, 72 h; series mostly up to 28.7 µM
Summary of the method: as §1

CP217 = test: as above; settings: P. falciparum in erythrocytes, SYBR Green DNA, 72 h; series mostly up to 28.7 µM
Summary of the method: as §1

CP237 = test: as above; settings: P. falciparum in erythrocytes, SYBR Green DNA, 72 h; series mostly up to 28.7 µM
Summary of the method: as §1

CP238 = test: as above; settings: P. falciparum in erythrocytes, SYBR Green DNA, 72 h; series mostly up to 28.7 µM
Summary of the method: as §1

CP247 = test: as above; settings: P. falciparum in erythrocytes, SYBR Green DNA, 72 h; series mostly up to 28.7 µM
Summary of the method: as §1

Sequence of Glucocorticoid receptor (Homo sapiens) (P04150 whole entry, looked up, the tested form may be a part): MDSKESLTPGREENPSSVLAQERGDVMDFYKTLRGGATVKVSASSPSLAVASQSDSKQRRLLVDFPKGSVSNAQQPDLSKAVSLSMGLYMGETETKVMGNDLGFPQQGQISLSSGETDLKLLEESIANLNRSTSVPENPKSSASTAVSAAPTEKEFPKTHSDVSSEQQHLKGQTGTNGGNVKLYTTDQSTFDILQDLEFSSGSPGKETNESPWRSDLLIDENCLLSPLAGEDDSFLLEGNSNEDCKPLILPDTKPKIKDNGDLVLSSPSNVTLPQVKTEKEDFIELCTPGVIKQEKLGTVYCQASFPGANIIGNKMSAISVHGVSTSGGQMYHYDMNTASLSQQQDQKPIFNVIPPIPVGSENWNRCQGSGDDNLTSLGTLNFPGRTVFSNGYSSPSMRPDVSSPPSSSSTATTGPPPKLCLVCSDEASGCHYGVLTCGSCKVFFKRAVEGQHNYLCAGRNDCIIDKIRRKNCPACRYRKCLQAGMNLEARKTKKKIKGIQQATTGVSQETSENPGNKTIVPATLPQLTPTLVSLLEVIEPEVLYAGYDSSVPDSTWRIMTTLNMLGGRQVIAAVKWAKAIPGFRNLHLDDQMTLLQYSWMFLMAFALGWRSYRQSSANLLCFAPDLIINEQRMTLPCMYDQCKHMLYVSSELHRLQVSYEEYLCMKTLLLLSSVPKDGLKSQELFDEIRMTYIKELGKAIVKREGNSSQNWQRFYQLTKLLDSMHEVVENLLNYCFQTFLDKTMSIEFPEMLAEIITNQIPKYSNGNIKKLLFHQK
Sequence of Ubiquitin carboxyl-terminal hydrolase 1 (Homo sapiens) (O94782 whole entry, looked up): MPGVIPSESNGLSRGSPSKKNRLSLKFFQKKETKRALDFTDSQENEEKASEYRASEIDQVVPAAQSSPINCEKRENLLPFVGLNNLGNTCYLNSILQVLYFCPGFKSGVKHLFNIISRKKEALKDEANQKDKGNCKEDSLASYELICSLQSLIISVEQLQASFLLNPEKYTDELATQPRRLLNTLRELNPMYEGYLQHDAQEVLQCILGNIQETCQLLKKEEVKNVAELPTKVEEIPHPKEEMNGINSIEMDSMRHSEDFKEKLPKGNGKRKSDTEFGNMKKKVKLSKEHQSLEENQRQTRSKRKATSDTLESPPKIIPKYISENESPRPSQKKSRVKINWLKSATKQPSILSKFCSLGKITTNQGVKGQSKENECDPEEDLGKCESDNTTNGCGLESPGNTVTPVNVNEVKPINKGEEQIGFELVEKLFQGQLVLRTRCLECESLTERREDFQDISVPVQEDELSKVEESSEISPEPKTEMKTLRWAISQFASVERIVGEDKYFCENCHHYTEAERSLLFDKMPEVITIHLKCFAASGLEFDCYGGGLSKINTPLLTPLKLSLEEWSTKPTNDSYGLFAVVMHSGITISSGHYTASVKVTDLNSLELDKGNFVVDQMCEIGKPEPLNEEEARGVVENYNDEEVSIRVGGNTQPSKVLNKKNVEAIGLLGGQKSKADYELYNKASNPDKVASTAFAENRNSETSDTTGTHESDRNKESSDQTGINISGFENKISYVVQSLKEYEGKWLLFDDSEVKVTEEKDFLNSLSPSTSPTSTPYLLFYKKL
Sequence of Luciferin 4-monooxygenase (Photinus pyralis) (P08659 whole entry, looked up): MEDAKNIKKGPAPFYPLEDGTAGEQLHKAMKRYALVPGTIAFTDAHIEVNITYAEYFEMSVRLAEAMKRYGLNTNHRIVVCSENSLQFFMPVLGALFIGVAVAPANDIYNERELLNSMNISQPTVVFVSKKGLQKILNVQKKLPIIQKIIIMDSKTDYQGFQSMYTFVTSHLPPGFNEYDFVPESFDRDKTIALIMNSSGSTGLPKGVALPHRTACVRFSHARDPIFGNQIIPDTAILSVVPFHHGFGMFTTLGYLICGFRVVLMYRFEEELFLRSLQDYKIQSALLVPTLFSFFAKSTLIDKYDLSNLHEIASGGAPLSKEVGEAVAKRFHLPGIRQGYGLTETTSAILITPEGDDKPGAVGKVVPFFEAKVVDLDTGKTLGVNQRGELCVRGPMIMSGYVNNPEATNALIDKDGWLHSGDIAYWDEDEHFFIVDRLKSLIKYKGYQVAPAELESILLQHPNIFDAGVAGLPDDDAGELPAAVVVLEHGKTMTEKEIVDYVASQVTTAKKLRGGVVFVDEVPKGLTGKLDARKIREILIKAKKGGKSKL
Sequence of ATP-dependent 6-phosphofructokinase (Trypanosoma brucei brucei) (O15648 whole entry, looked up): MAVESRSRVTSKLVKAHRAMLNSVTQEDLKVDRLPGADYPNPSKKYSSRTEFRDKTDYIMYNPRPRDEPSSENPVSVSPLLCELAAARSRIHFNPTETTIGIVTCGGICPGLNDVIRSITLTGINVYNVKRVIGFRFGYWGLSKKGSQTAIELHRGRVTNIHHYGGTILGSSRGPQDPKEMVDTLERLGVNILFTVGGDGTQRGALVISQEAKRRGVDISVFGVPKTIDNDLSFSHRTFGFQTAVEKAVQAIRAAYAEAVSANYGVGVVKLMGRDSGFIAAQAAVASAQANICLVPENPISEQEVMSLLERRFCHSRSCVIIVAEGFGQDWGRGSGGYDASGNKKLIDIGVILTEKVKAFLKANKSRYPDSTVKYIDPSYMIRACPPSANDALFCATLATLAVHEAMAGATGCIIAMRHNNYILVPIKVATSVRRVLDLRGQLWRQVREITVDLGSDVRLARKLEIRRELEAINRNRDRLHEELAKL
Sequence of Glutathione peroxidase 1 (Homo sapiens) (P07203 whole entry, looked up): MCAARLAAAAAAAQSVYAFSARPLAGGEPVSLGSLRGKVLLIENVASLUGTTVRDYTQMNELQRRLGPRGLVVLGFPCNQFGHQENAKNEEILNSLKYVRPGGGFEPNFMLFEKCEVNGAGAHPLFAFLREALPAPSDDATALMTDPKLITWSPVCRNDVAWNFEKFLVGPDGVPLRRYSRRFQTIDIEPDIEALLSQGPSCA
Sequence of Phospholipid hydroperoxide glutathione peroxidase GPX4 (Homo sapiens) (P36969 whole entry, looked up): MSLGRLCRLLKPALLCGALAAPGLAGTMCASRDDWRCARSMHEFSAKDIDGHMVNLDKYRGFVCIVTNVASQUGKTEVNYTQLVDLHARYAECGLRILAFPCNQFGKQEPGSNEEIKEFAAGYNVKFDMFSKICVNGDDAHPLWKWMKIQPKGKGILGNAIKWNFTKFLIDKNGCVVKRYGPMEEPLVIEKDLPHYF

C[C@@]12C(=O)OC(=O)[C@]1(C)[C@H]1CC[C@@H]2O1
active: activity change, negative = inhibition [1] -102% [at 17.2 µM] | activity change, negative = inhibition [2] -99.7% [at 17.2 µM] | activity, negative = inhibition [3] -85.9% [at 17.2 µM] | Potency [4] 2.63 µM | Potency [10] 0.616 µM | Potency [11] 5.87 µM | Potency [12] 6.61 µM | Potency ([16]; parasite line A) 3.98 µM | Potency ([16]; parasite line B) 3.16 µM | Potency (3D7) 3.16 µM | Potency (7G8) 2.82 µM | Potency (AA1029) 3.16 µM | Potency (AS120) 3.55 µM | Potency (ATS189) 2.82 µM | Potency (ATS95) 3.98 µM | Potency (C2A) 3.98 µM | Potency (CP185) 2.51 µM | Potency (CP191) 1.58 µM | Potency (CP192) 4.55 µM | Potency (CP194) 2.87 µM | Potency (CP201) 3.61 µM | Potency (CP203) 2.56 µM | Potency (CP211) 5.1 µM | Potency (CP215) 2.28 µM | Potency (CP217) 2.51 µM | Potency (CP237) 1.26 µM | Potency (CP238) 2.51 µM | Potency (CP247) 1.78 µM
inactive: Potency [5] > 20.6 µM | outcome [6] | outcome [7] | Potency [8] | Potency [9] | Potency [13] | Potency [14] | Z-AUC [15] 0.0424
0.505: Z-AUC ([15]; measured here: PEO1 parental Z-AUC)
0.28: Z-AUC ([15]; measured here: PEO4 Z-AUC)
